Reference: PubChem BioAssay (NCATS)
A number with no mark means an inactive call. Results filed as inconclusive are left out. The source made the active and inactive calls. Unless noted, calls follow the shape of the dose curve; as a rule, active = well fitted curve in either direction with a large enough effect (not every such curve was filed as active); inconclusive = small, poorly fitted or top-dose-only effect, or another doubt; inactive = flat fitted curve, though single readings scatter.

Legend:
[1] = molecular target: Lysosomal acid glucosylceramidase (Homo sapiens) (UniProt P04062); assay: Glucocerebrosidase-p2 (AID 348; in the data active = potency below about 10 µM; also: potency is read from the fitted curve at half-maximal effect); conditions: purified GBA, blue fluorogenic substrate, 40 min
Chain of Lysosomal acid glucosylceramidase (Homo sapiens) (P04062 whole entry, looked up): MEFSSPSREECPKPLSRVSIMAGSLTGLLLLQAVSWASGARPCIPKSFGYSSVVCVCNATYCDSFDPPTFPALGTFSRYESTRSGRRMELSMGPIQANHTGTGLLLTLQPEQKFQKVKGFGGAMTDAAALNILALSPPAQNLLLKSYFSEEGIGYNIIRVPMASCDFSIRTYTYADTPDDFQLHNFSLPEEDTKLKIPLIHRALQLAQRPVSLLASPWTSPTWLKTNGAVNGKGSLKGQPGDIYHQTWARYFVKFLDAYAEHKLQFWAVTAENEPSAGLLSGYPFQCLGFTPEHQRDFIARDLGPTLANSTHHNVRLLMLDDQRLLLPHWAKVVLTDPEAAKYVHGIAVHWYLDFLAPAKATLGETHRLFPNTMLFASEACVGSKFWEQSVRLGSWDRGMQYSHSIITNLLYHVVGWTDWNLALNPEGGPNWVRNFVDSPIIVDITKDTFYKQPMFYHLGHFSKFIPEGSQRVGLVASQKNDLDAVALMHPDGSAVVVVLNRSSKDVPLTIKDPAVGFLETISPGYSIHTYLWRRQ
In short: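 Compounds titrated from 0.6 nM upwards against 0.2 nM enzyme in pH 5.9 citric acid/KH2PO4, taurocholate, tween-20; blue fluorogenic substrate 80 uM, 40 min room temperature, stopped and read Ex 365/Em 440 for AC50.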

[2] = AP1 Signaling Pathway (AID 357); conditions: ME-180 AP-1-bla reporter, EGF-induced, beta-lactamase ratio, 5 h; at 7.69 µM (top of the series) unless noted;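 also: ME-180 reporter cells stimulated with EGF at its EC50 level; % is scaled to controls: 0 for no effect and ±100 for the full control effect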
In short: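 Read-out was the 460nm/530nm emission ratio (excitation 405nm) after CCF4 loading for 2.5 hours at room temperature. Cells carried an AP-1-driven beta-lactamase reporter, were stimulated with EC50 EGF plus compound for 5 hours, and AC50 values came from titrations.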

[3] = molecular target: Cytochrome P450 1A2 (Homo sapiens) (UniProt P05177); assay: p450-cyp1a2 (AID 410; calls by dose curve; also: potency is read from the fitted curve at half-maximal effect;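 as to activity change, negative = inhibition: -100% = full effect of reference inhibitor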); conditions: recombinant CYP1A2, luciferin-ME demethylation, luminescence; series mostly up to 11.4 µM
Chain of Cytochrome P450 1A2 (Homo sapiens) (P05177 whole entry, looked up): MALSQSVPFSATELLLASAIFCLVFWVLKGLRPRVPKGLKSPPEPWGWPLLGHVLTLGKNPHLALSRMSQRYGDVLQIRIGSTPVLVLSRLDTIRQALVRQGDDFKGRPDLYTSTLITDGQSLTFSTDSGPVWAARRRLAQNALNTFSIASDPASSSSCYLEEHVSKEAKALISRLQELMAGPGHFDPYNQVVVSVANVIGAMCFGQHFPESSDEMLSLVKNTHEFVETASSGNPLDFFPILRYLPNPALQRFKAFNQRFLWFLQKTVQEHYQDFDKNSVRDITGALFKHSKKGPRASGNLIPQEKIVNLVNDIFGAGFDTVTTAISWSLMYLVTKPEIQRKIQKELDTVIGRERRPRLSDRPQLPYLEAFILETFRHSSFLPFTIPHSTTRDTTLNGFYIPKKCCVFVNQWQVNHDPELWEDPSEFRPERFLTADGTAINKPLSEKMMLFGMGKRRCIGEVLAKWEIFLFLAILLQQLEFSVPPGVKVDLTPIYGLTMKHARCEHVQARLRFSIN
In short: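 Inhibition was calculated relative to 57 uM furafylline (full inhibition). The reaction used human CYP1A2 at 20nM with Luciferin-ME at its Km, 100uM, driven by an NADPH-regenerating system for 60 min at room temperature.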

[4] = NFAT Signaling Pathway (AID 444); conditions: Jurkat NFAT-bla M1, carbachol, beta-lactamase ratio, 5 h; at 7.69 µM (top of the series) unless noted;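 also: carbachol stimulus at about its EC50 of 1 µM final; % is scaled to controls: 0 for no effect and ±100 for the full control effect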
In short: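 Jurkat cells carrying an NFAT-driven β-lactamase reporter and co-transfected muscarinic M1 receptor were treated with compound plus carbachol (1 uM final, an EC50 level) for 5 h at 37 °C. CCF4 loading followed for 1 h at RT; 460/530 nm ratio gave %activity.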

[5] = Stat Signaling Pathway (AID 446); conditions: ME-180 SIE beta-lactamase reporter, IL-6 stimulated, 5 h; at 7.69 µM (top of the series) unless noted;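 also: ME-180 cervical cancer cells given 40 pM IL-6 alongside compound; SIE-controlled beta-lactamase reporter measured as 460/530 nm FRET emission ratio; % is scaled to controls: 0 for no effect and ±100 for the full control effect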
In short: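 IL-6/STAT signaling read in ME-180 cells via an SIE beta-lactamase reporter. Stimulus was 40 pM IL-6 (its AC50) for 5 hrs, so both activation and inhibition register.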

[6] = molecular target: Glucocorticoid receptor (Homo sapiens) (UniProt P04150); assay: GR-GFP Redistribution (AID 450;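 active = compounds whose dose series gives a full or clear partial fitted curve of increased nuclear translocation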; also: potency is read from the fitted curve at half-maximal effect); conditions: U2OS GR-GFP nuclear translocation, laser cytometry, 2 h
Chain of Glucocorticoid receptor (Homo sapiens) (P04150 whole entry, looked up, the tested form may be a part): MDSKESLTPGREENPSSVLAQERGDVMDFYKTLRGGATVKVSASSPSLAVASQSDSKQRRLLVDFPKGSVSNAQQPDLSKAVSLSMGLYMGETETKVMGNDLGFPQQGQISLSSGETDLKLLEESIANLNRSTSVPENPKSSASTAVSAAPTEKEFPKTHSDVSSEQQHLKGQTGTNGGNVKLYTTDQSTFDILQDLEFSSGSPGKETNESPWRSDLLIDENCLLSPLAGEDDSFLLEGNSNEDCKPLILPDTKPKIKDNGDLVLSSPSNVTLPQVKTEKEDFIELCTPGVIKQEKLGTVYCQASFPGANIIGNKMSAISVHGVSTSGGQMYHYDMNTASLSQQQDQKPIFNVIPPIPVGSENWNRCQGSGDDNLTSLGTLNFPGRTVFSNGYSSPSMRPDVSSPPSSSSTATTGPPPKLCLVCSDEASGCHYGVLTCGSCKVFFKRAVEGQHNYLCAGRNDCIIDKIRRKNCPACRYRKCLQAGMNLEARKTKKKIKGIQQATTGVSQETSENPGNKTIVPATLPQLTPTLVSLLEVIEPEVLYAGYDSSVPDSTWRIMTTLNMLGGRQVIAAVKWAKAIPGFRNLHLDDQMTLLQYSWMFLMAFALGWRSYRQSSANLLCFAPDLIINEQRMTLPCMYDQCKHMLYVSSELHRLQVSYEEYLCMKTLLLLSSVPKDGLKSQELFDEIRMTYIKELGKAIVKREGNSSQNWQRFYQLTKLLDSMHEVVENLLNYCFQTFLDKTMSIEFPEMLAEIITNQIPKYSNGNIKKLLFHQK

[7] = molecular target: Glucocorticoid receptor (Homo sapiens) (UniProt P04150); assay: GR-EFC Redistribution (AID 451; calls by dose curve; also: potency is read from the fitted curve at half-maximal effect); conditions: CHO-K1 GR-EFC translocation, beta-gal luminescence, 2 h
In short: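 CHO-K1 cells stably expressing nuclear-localized β-gal enzyme acceptor and GR fused C-terminally to the enzyme donor fragment; ligand-driven nuclear translocation restores β-gal by complementation. Compounds titrated up to 46 uM final, 2 h at 37 °C; luminescence read.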

[8] = molecular target: Mitogen-activated protein kinase 10 (Mus musculus) (UniProt Q61831); assay: JNK3 AlphaScreen Assay (AID 530); conditions: JNK3 lysate, c-Jun phosphorylation; series mostly up to 11.4 µM;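 also: kinase came from lysate of stimulated human HepG2 cells; signal reports phosphorylation of biotinylated GST-cJun 1-79 at Ser73 with 10 µM ATP; % is scaled to controls: 0 for no effect and ±100 for the full control effect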
In short: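 JNK3 came from HepG2 lysates pre-activated with IL-1beta and TNF-alpha and phosphorylated biotinylated GST-cJun (1-79) at 10 uM ATP, pH 7.6, room temperature. Compounds were titrated. AlphaScreen signal used anti-phospho-cJun (Ser73) antibody.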

[9] = molecular target: Cytochrome P450 3A4 (Homo sapiens) (UniProt P08684); assay: qHTS Assay for Activators of Cytochrome P450 3A4 (AID 885; active = well fitted curve in the direction sought with a large enough effect; an effect the other way counts as inactive or inconclusive; also: nearly all actives have a fitted effect of over 65% in size); conditions: recombinant CYP3A4, Luciferin-PPXE luminescence, 60 min; series mostly up to 11.4 µM
Chain of Cytochrome P450 3A4 (Homo sapiens) (P08684 whole entry, looked up): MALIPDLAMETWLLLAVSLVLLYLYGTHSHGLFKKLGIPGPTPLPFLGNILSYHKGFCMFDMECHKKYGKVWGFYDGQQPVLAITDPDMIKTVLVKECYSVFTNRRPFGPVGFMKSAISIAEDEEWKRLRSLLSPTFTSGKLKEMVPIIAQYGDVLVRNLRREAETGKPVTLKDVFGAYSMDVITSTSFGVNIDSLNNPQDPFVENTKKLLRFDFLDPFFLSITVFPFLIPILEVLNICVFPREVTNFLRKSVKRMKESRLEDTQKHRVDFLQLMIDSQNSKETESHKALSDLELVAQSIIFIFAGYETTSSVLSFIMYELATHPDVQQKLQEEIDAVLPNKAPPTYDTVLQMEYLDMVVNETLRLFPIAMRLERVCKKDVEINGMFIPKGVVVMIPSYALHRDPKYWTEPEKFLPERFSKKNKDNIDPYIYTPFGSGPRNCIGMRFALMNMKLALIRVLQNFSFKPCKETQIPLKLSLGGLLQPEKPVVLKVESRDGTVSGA
In short: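 Quantitative HTS format: compounds preincubated with 20nM human CYP3A4 and Luciferin-PPXE substrate at KM, reaction started by NADPH regeneration, stopped after 60 min, luciferase luminescence read 20 min later.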

[10] = molecular target: 3',5'-cyclic-AMP phosphodiesterase 4B (Homo sapiens) (UniProt Q07343); assay: qHTS Assay for Inhibitors of PDE-IV (AID 607; active = well fitted activation curve with a large enough effect in the main read-out, with a control signal flat, not every such curve was filed as active; also: % of control where 0% means no effect); conditions: HEK293 ACTOne CNG channel cells, membrane potential fluorescence; series mostly up to 22.9 µM
Chain of 3',5'-cyclic-AMP phosphodiesterase 4B (Homo sapiens) (Q07343 whole entry, looked up): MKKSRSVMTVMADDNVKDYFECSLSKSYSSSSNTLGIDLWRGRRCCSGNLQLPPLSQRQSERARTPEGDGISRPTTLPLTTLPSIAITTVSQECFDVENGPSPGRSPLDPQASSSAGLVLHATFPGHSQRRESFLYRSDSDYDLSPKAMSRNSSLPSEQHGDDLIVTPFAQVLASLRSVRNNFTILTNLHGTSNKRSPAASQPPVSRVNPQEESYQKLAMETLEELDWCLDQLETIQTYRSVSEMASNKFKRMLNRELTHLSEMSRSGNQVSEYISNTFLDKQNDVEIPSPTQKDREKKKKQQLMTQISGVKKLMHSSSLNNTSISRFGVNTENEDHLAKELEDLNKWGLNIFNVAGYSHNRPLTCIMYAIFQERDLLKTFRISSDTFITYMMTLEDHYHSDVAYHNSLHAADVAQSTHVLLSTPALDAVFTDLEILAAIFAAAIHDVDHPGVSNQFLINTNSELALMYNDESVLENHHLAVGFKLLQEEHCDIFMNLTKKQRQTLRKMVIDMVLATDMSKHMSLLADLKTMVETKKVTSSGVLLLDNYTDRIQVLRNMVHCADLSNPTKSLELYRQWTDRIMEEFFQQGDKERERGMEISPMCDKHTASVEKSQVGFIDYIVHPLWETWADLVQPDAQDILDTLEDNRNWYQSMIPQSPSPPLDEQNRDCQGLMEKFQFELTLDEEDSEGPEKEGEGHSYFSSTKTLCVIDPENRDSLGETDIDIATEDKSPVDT
In short: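 Live HEK293 cells with a modified cyclic nucleotide-gated (CNG) channel report intracellular cAMP via membrane-potential dye fluorescence (ex 535/em 590 nm). Endogenous PDE-IV was targeted. Compounds were tested at up to 22.9 uM final; RO 20-1724 100 uM served as control.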

[11] = qHTS Assay for Identification of Small Molecule Agonists for Hypoxia Response Element Signaling Pathway (AID 914; active = well fitted activation curve with a large enough effect in the signal ratio, with a control signal flat, not every such curve was filed as active; the % refers to the signal ratio; also: % of control where 0% means no effect); conditions: ME-180 (cervical carcinoma) HRE-bla reporter, beta-lactamase ratio, CoCl2, 17 h; activation: active compounds read high
In short: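 Positive modulation of EC50 CoCl2-induced hypoxia response element signaling is measured in ME-180 cells with a beta-lactamase reporter. Compounds are titrated, incubation runs 17 hours, and %Activity derives from the blue/green ratio.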

[12] = molecular target: Cytochrome P450 2C9 (Homo sapiens) (UniProt P11712); assay: qHTS Assay for Inhibitors and Substrates of Cytochrome P450 2C9 (AID 883; active = well fitted curve in the direction sought with a large enough effect; an effect the other way counts as inactive or inconclusive; also: nearly all actives have a fitted effect of over 60% in size; also: potency is read from the fitted curve at half-maximal effect); conditions: recombinant CYP2C9, luciferin-H luminescence, 60 min; series mostly up to 11.4 µM
Chain of Cytochrome P450 2C9 (Homo sapiens) (P11712 whole entry, looked up): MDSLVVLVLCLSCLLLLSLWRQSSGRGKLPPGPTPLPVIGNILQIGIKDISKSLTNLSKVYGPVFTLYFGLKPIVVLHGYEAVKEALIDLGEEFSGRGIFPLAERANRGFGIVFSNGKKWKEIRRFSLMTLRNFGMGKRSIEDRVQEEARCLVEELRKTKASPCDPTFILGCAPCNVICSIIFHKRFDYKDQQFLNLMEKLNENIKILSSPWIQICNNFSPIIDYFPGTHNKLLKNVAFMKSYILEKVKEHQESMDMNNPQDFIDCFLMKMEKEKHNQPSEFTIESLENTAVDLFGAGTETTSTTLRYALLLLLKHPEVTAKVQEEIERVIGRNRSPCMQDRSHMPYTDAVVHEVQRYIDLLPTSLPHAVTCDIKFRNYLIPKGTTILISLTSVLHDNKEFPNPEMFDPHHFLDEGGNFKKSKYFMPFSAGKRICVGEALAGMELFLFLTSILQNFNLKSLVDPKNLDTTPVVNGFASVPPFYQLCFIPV
In short: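 Human CYP2C9 (10nM) hydroxylated Luciferin-H (100uM, at its KM) to luciferin in 25mM KPO4. Compound was preincubated 10 min at 37C, then NADPH regeneration started a 60 min reaction at 37C. Luminescence was read after detection reagent, normalized to 57uM sulphaphenazole.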

For `Cc1nc2cnc(N3CCOCC3)nc2n(Cc2cccs2)c1=O`, the Potency [1] was greater than 11.4 µM, the activity change, negative = inhibition [2] was -18.4% and the Potency [3] was 2 µM (active). It also gave an activity change, negative = inhibition [4] of -3.19%, an activity, negative = inhibition [5] of -5.33% and a Potency [6] greater than 9.22 µM. For the same compound, the Potency [7] was greater than 46 µM, the Potency [8] was “inactive” and the Potency [9] was “inactive”.

For `O=C(Cn1ccc(=O)[nH]c1=O)Nc1ccc(C(=O)O)c(O)c1`, the Potency [1] was greater than 11.4 µM, the activity change, negative = inhibition [2] was 13.2% and the activity change, negative = inhibition [3] was -16.5% [at 2.29 µM]. The activity change, negative = inhibition [4] was 18.3%, the activity, negative = inhibition [5] was 2.74% and the Potency [6] was greater than 46 µM. The Potency [7] was greater than 9.22 µM, the Potency [8] was “inactive” and the Potency [10] was “inactive”. For the same compound, the activation [11] was 6.06%.

With `O=C1C(=O)c2ccccc2C(O)=C1C(CCc1ccccc1)C1=C(O)c2ccccc2C(=O)C1=O` the Potency [1] was greater than 11.4 µM, the activity change, negative = inhibition [2] was -6.25% and the activity change, negative = inhibition [3] was -21.3% [at 2.29 µM]. For the same compound, the activity change, negative = inhibition [4] was 6.66%, the activity, negative = inhibition [5] was -1.13% and the Potency [6] was greater than 46 µM. For the same compound, the Potency [7] was greater than 9.22 µM, the Potency [10] was “inactive” and the Potency [12] was 3.16 µM (active).

For `CC(C)N(CC(=O)O)CC(=O)O`, the Potency [1] was greater than 11.4 µM, the activity change, negative = inhibition [2] was 11.5% and the Potency [3] was “inactive”. It also gave an activity change, negative = inhibition [4] of 4.66%, an activity, negative = inhibition [5] of 10.4% and a Potency [6] greater than 46 µM. For the same compound, the Potency [7] was greater than 9.22 µM and the Potency [10] was “inactive”.

For `O=C(O)c1cccc(CN2CCCCC2)c1`, the Potency [1] was greater than 11.4 µM, the activity change, negative = inhibition [2] was 9.32% and the Potency [3] was “inactive”. For the same compound, the activity change, negative = inhibition [4] was -15.5%, the activity, negative = inhibition [5] was 3.88% and the Potency [6] was greater than 46 µM. The Potency [7] was greater than 9.22 µM, the Potency [10] was “inactive” and the Potency [12] was “inactive”.

With `O=C1c2ccccc2-c2ccc(NC(=O)[C@H]3CCCC[C@@H]3C(=O)O)cc21` the Potency [1] was greater than 11.4 µM, the activity change, negative = inhibition [2] was 9.83% and the Potency [3] was 1 µM (active). It also gave an activity change, negative = inhibition [4] of 13.7%, an activity, negative = inhibition [5] of 1.55% and a Potency [6] greater than 46 µM. For the same compound, the Potency [7] was greater than 9.22 µM, the Potency [8] was “inactive” and the Potency [10] was “inactive”. It also gave an activation [11] of -7.45%.

For `O=S(=O)(O)c1cc(N=Nc2cccc3ccccc23)c(O)c2ncccc12`, the Potency [1] was greater than 11.4 µM, the activity change, negative = inhibition [2] was -3.71% and the Potency [3] was 0.631 µM (active). It also gave an activity change, negative = inhibition [4] of 8.38%, an activity, negative = inhibition [5] of 0.477% and a Potency [6] greater than 46 µM. For the same compound, the Potency [7] was greater than 9.22 µM and the Potency [10] was “inactive”.

In the case of `COc1ccc(-n2c(=O)c(C)nc3cnc(Nc4cccc(OC)c4)nc32)cc1`, the Potency [1] is reported as greater than 11.4 µM, the activity change, negative = inhibition [2] is reported as -25.7% and the Potency [3] is reported as 15.8 µM (active). For the same compound, the activity change, negative = inhibition [4] was 10.5%, the activity, negative = inhibition [5] was -24.1% and the Potency [6] was greater than 9.22 µM. The Potency [7] was greater than 46 µM, the Potency [8] was “inactive” and the Potency [9] was “inactive”.

For `Cc1ccc(S(=O)(=O)N[C@H](C(=O)O)C(C)C)cc1`, the Potency [1] was greater than 11.4 µM, the activity change, negative = inhibition [2] was 9.07% and the Potency [3] was “inactive”. For the same compound, the activity change, negative = inhibition [4] was -0.0198%, the activity, negative = inhibition [5] was -0.976% and the Potency [6] was greater than 46 µM. For the same compound, the Potency [7] was greater than 9.22 µM and the Potency [10] was “inactive”.

`COC(=O)[C@]1(C)CCC(c2ccc(C)cc2)=C(CC(=O)O)C1` showed a Potency [1] greater than 11.4 µM, an activity change, negative = inhibition [2] of -2.42% and an activity change, negative = inhibition [3] of -8.4% [at 2.29 µM]. It also gave an activity change, negative = inhibition [4] of -1.89%, an activity, negative = inhibition [5] of 2.79% and a Potency [6] greater than 46 µM. The Potency [7] was greater than 9.22 µM, the Potency [8] was “inactive” and the Potency [10] was “inactive”. It also gave an activation [11] of 4.66%.

In the case of `COc1ccc(/C=C(\C#N)C(N)=O)cc1OC`, the Potency [1] is reported as greater than 11.4 µM, the activity change, negative = inhibition [2] is reported as -5.77% and the Potency [3] is reported as 3.16 µM (active). For the same compound, the activity change, negative = inhibition [4] was 11.6%, the activity, negative = inhibition [5] was -2.19% and the Potency [6] was greater than 46 µM. The Potency [7] was greater than 9.22 µM and the Potency [10] was “inactive”.

In the case of `CC1(C)[C@@H]2CC[C@]1(CC(=O)O)[C@H](Cl)C2`, the Potency [1] is reported as greater than 11.4 µM, the activity change, negative = inhibition [2] is reported as 9.82% and the Potency [3] is reported as “inactive”. For the same compound, the activity change, negative = inhibition [4] was 2.95%, the activity, negative = inhibition [5] was 6.68% and the Potency [6] was greater than 46 µM. For the same compound, the Potency [7] was greater than 9.22 µM, the Potency [8] was “inactive” and the Potency [10] was “inactive”. It also gave an activation [11] of 2.22%.

For `O=C1C[C@H]2C(=O)[C@@H]1[C@@H](C(=O)O)[C@H]2C(=O)O`, the Potency [1] was greater than 11.4 µM, the activity change, negative = inhibition [2] was 5.27% and the Potency [3] was “inactive”. The activity change, negative = inhibition [4] was 7.84%, the activity, negative = inhibition [5] was -5.86% and the Potency [6] was greater than 46 µM. For the same compound, the Potency [7] was greater than 9.22 µM and the Potency [10] was “inactive”.

For `O=C(O)c1c[nH]c2c(ccc3[nH]cc(C(=O)O)c(=O)c32)c1=O`, the Potency [1] was greater than 11.4 µM, the activity change, negative = inhibition [2] was -0.603% and the Potency [3] was 5.01 µM (active). The activity change, negative = inhibition [4] was 8.43%, the activity, negative = inhibition [5] was 13.7% and the Potency [6] was greater than 46 µM. The Potency [7] was greater than 9.22 µM and the Potency [10] was “inactive”.

For `O=C(O)c1ccc(CNCc2ccccc2)cc1`, the Potency [1] was greater than 11.4 µM, the activity change, negative = inhibition [2] was -3.63% and the Potency [3] was “inactive”. For the same compound, the activity change, negative = inhibition [4] was -2.06%, the activity, negative = inhibition [5] was 15.5% and the Potency [6] was greater than 46 µM. For the same compound, the Potency [7] was greater than 9.22 µM, the Potency [8] was “inactive” and the Potency [10] was “inactive”. The activation [11] was 4.76%.

For `N=C(N)SCc1cc(Cl)cc(Cl)c1O`, the Potency [1] was greater than 11.4 µM, the activity change, negative = inhibition [2] was 3.73% and the Potency [3] was 5.01 µM (active). For the same compound, the activity change, negative = inhibition [4] was 5.42%, the activity, negative = inhibition [5] was 2.98% and the Potency [6] was greater than 46 µM. The Potency [7] was greater than 9.22 µM, the Potency [8] was “inactive” and the Potency [10] was “inactive”. For the same compound, the activation [11] was -24.5%.
